Test results reported in PubChem BioAssay (NCATS).
Records with an inconclusive call do not appear. Calls of active or inactive are those of the source. Calls follow the shape of the dose curve; as a rule, active = well fitted curve in the direction sought with a large enough effect; inconclusive = small, poorly fitted or top-dose-only effect, or another doubt; inactive = no such curve, though single readings can be large; an effect the other way counts as inactive or inconclusive.

Key:
[1] = qHTS to identify inhibitors of the type 1 interferon - major histocompatibility complex class I in skeletal muscle: primary screen against the NCATS Pharmaceutical Collection (AID 1347407);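 also: luminescence of HiBiT knocked into endogenous HLA-B as interferon-induced MHC class I level; % is scaled to controls: 0 for no effect and ±100 for the full control effect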
In short: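 A qHTS format is used: 8-point, 1:5 compound series with 46 uM top final concentration, applied alongside 4 ng/ml IFN-beta to HLA-B*08:01-HiBiT knock-in myoblasts. Luminescence is measured after 24 h treatment.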

[2] = target: Protein phosphatase 1D (Homo sapiens) (UniProt O15297); test: RapidFire Mass Spectrometry qHTS Assay for Modulators of WT P53-Induced Phosphatase 1 (WIP1) (AID 1347424);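 also: amount of dephosphorylated VEPPL-S-QETFS peptide product formed by WIP1; series mostly up to about 63 µM; plate controls were DMSO wells for no effect and GSK830371 inhibitor control at 10 µM for full effect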
Sequence of Protein phosphatase 1D (Homo sapiens) (O15297 whole entry, looked up): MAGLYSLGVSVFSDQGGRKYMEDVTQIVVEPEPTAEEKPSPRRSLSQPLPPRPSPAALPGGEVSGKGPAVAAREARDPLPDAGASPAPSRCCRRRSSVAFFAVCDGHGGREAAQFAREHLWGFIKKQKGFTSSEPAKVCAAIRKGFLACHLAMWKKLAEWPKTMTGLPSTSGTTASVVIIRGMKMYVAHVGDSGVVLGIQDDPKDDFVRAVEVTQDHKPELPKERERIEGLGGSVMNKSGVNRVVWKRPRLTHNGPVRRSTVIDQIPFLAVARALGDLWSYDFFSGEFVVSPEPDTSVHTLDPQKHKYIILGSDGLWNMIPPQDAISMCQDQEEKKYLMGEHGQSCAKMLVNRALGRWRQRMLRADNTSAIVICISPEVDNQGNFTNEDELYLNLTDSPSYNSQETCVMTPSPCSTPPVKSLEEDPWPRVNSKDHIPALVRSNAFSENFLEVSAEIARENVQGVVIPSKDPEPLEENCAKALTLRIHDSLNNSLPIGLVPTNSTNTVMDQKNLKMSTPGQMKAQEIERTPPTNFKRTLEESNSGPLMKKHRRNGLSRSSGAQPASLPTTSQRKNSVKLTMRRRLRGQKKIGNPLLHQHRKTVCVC
In short: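 10 nM WIP1 + cpd, 1 h RT; + 2 uM VEPPL-pS-QETFS, 5 min RT; stop 0.5% formic acid; labelled product standard 1 uM; RapidFire MS. Buffer 50 mM Tris pH 7.5, 30 mM MgCl2, 1 mM TCEP.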

[3] = target: Protein phosphatase 1D (Homo sapiens) (UniProt O15297); test: Rhodamine-PBP qHTS Assay for Modulators of WT P53-Induced Phosphatase 1 (WIP1) (AID 1347425); also: % of control where 0% means no effect
In short: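 The read-out is the change in Rhodamine-PBP fluorescence (f1 - f0, ex 525/em 598 nm) as Pi is released, read each minute for 11 min. Final reaction: 5 nM WIP1, 10 uM phosphopeptide VEPPL-pS-QETFS, 10 uM Rh-PBP, 50 mM Tris-HCl pH 7.5, 30 mM MgCl2. Compound was preincubated with enzyme for 1 hour at room temperature.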

[4] = Primary qHTS for inhibitors of La Crosse Virus (LACV) - induced cell death in SH-SY5Y cells (AID 1508616);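 also: top concentration of the series differs between compounds; 0% = infected DMSO wells and 100% = uninfected DMSO wells; higher means more rescue of cells from virus-induced death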
In short: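 SH-SY5Y cells (6000/well) plated 24 h, then given compounds by pin transfer and LACV at 0.01 MOI for 6 days at 37C. Viability measured by ATPLite luminescence, normalized to infected DMSO and uninfected DMSO.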

[5] = target: Calcium and integrin-binding protein 1 (Homo sapiens) (UniProt Q99828); test: Primary qHTS for Identification of Calcium Integrin Binding Protein 1 (CIB1) Competitor (AID 1508620);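 also: GST tagged CIB1 binding a fluorescein labelled alphaIIb integrin peptide tracer; top concentration of the series differs between compounds; % is scaled to controls: 0 for no effect and ±100 for the full control effect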
Sequence of Calcium and integrin-binding protein 1 (Homo sapiens) (Q99828 whole entry, looked up): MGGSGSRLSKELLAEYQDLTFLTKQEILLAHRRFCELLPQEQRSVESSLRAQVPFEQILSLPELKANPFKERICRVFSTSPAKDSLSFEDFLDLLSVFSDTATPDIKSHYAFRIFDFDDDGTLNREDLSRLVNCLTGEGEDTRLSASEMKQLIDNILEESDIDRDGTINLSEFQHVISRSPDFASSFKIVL
In short: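 CIB1-GST (1 uM final) and compound incubated 15 min at room temperature before adding FITC-alphaIIb peptide tracer (100 nM final). Competition for binding read by fluorescence polarization (ex 480, em 540) after another 15 min at room temperature.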

C[N+](C)(C)CC(O)CC(=O)[O-] (stereo not given)
inactive: outcome [1] | outcome [2] | outcome [3] | outcome [4] | outcome [5]

CC(=O)Nc1ccccc1
inactive: outcome [1] | outcome [2] | outcome [3] | outcome [4] | outcome [5]

CCN(CC)CC1CCCCN1CC(=O)N1c2ccccc2C(=O)Nc2cccnc21 (stereo not given)
inactive: outcome [1] | outcome [2] | outcome [3] | outcome [4] | outcome [5]

O=C(Cn1ccnc1[N+](=O)[O-])NCCO
inactive: outcome [1] | outcome [2] | outcome [3] | outcome [4] | outcome [5]

CC[N+](CC)(CC(=O)Nc1c(C)cccc1C)Cc1ccccc1
inactive: outcome [1] | outcome [2] | outcome [3] | outcome [4] | outcome [5]

NC(=O)N[C@@H](CCC(=O)O)C(=O)O
inactive: outcome [1] | outcome [2] | outcome [3] | outcome [4] | outcome [5]

CO[C@@]1(NC(=O)C(C(=O)O)c2ccc(O)cc2)C(=O)N2C(C(=O)O)=C(CSc3nnnn3C)CO[C@@H]21 (stereo not given in full)
inactive: outcome [1] | outcome [2] | outcome [3] | outcome [4] | outcome [5]

CC(=O)Oc1cccc(O)c1
inactive: outcome [1] | outcome [2] | outcome [3] | outcome [4] | outcome [5]

CCCNC(C)(C)COC(=O)c1ccccc1
inactive: outcome [1] | outcome [2] | outcome [3] | outcome [4] | outcome [5]

CN1CCCN=C1COC(=O)C(O)(c1ccccc1)C1CCCCC1 (stereo not given)
inactive: outcome [1] | outcome [2] | outcome [3] | outcome [4] | outcome [5]

CCN(CC)S(=O)(=O)c1ccc(C(=O)O)cc1
inactive: outcome [1] | outcome [2] | outcome [3] | outcome [4] | outcome [5]

Nc1ncnc2c1ncn2[C@@H]1O[C@H](COP(=O)(O)O)[C@@H](O)[C@H]1O
inactive: outcome [1] | outcome [2] | outcome [3] | outcome [4] | outcome [5]

O=C(/C=C/c1ccccc1)OCc1ccccc1
inactive: outcome [1] | outcome [2] | outcome [3] | outcome [4] | outcome [5]

Cc1ccc(C(C)C)c(O)c1
inactive: outcome [1] | outcome [2] | outcome [3] | outcome [4] | outcome [5]

Cc1cccc(C)c1NC(=O)CC12CCCN1CCC2
inactive: outcome [1] | outcome [2] | outcome [3] | outcome [4] | outcome [5]

CCOc1cc(NC(C)=O)ccc1C(=O)OC
inactive: outcome [1] | outcome [2] | outcome [3] | outcome [4] | outcome [5]

O=C(O)CNC(=O)c1ccccc1I
inactive: outcome [1] | outcome [2] | outcome [3] | outcome [4] | outcome [5]

CCCCCCCC(=O)OCC(COC(=O)CCCCCCC)OC(=O)CCCCCCC
inactive: outcome [1] | outcome [2] | outcome [3] | outcome [4] | outcome [5]

CC(=O)Nc1ccc(OCCOCCOc2ccc(NC(C)=O)cc2)cc1
inactive: outcome [1] | outcome [2] | outcome [3] | outcome [4] | outcome [5]

CC1CCc2cc(F)cc3c(=O)c(C(=O)O)cn1c23 (stereo not given)
inactive: outcome [1] | outcome [2] | outcome [3] | outcome [4] | outcome [5]

Nc1ccc(C(=O)Oc2ccccc2)c(O)c1
inactive: outcome [1] | outcome [2] | outcome [3] | outcome [4] | outcome [5]

CCN(CC)CCOC(=O)C(c1ccccc1)c1ccccc1
inactive: outcome [1] | outcome [2] | outcome [3] | outcome [4] | outcome [5]

NNC(=O)CP(=O)(c1ccccc1)c1ccccc1
inactive: outcome [1] | outcome [2] | outcome [3] | outcome [4] | outcome [5]

Cc1ccc(S(=O)(=O)NC(=O)NC2CCCCC2)cc1
inactive: outcome [1] | outcome [2] | outcome [3] | outcome [4] | outcome [5]

NC(=O)CCCCC1CCSS1 (stereo not given)
inactive: outcome [1] | outcome [2] | outcome [3] | outcome [4] | outcome [5]

O=c1[nH]c(=O)c2ccccc2o1
inactive: outcome [1] | outcome [2] | outcome [3] | outcome [4] | outcome [5]

CN[C@@H]1[C@@H](O)[C@@H](O[C@@H]2[C@H](O)[C@H](O[C@H]3OC(CN)=CC[C@H]3N)[C@@H](N)C[C@H]2N)OCC1(C)O (stereo not given in full)
inactive: outcome [1] | outcome [2] | outcome [3] | outcome [4] | outcome [5]

CC(C)NC[C@@H](O)COc1ccc(CC(N)=O)cc1
inactive: outcome [1] | outcome [2] | outcome [3] | outcome [4] | outcome [5]

CC(=O)OC[C@H]1O[C@@](COC(C)=O)(O[C@H]2O[C@H](COC(C)=O)[C@@H](OC(C)=O)[C@H](OC(C)=O)[C@H]2OC(C)=O)[C@@H](OC(C)=O)[C@@H]1OC(C)=O
inactive: outcome [1] | outcome [2] | outcome [3] | outcome [4] | outcome [5]

CCOc1ccc(C(=O)OCCN(CC)CC)cc1
inactive: outcome [1] | outcome [2] | outcome [3] | outcome [4] | outcome [5]

COc1ccccc1OC(=O)Oc1ccccc1OC
inactive: outcome [1] | outcome [2] | outcome [3] | outcome [4] | outcome [5]

CNCc1ccccc1
inactive: outcome [1] | outcome [2] | outcome [3] | outcome [4] | outcome [5]

COc1cc(O)cc(O)c1
inactive: outcome [1] | outcome [2] | outcome [3] | outcome [4] | outcome [5]

CN[C@@H]1[C@H](O)[C@H](NC)[C@H]2O[C@@]3(O)C(=O)C[C@@H](C)O[C@H]3O[C@@H]2[C@H]1O
inactive: outcome [1] | outcome [2] | outcome [3] | outcome [4] | outcome [5]

O=C(OOC(=O)c1ccccc1)c1ccccc1
inactive: outcome [1] | outcome [2] | outcome [3] | outcome [4] | outcome [5]

O=C(CCBr)N1CCN(C(=O)CCBr)CC1
inactive: outcome [1] | outcome [2] | outcome [3] | outcome [4] | outcome [5]

N[C@@H](Cc1ccc(O)cc1)C(=O)O
inactive: activity change, negative = inhibition [1] -1.9% [at 9.18 µM] | activity change, negative = inhibition [2] 3.61% [at 12.6 µM] | activity change, negative = inhibition [3] 8.22% [at 11.5 µM] | activity change [4] 20.5% [at 0.858 µM] | outcome [5]

CC(=O)N[C@H]1[C@H]([C@H](O)[C@H](O)CO)OC(C(=O)O)=C[C@@H]1N=C(N)N
inactive: outcome [1] | outcome [2] | outcome [3] | outcome [4] | outcome [5]

C[N+](C)(C)CC[N+]1(C)Cc2c(Cl)c(Cl)c(Cl)c(Cl)c2C1
inactive: outcome [1] | outcome [2] | outcome [3] | outcome [4] | outcome [5]

CCC(C)(CN(C)C)OC(=O)c1ccccc1 (stereo not given)
inactive: outcome [1] | outcome [2] | outcome [3] | outcome [4] | outcome [5]

Cc1ncc(CO)c(CN)c1O
inactive: outcome [1] | outcome [2] | outcome [3] | outcome [4] | outcome [5]

CNc1c2c(nn1C)CCCC2
inactive: outcome [1] | outcome [2] | outcome [3] | outcome [4] | outcome [5]

CC(=O)N1C[C@H](O)C[C@H]1C(=O)O
inactive: outcome [1] | outcome [2] | outcome [3] | outcome [4] | outcome [5]

COC(=O)c1ccccc1C(=O)c1ccc(OCCN2CCCCC2)cc1
inactive: outcome [1] | outcome [2] | outcome [3] | outcome [4] | outcome [5]

Cc1ccc(S(=O)(=O)NC(=O)NC2CCCCCCC2)cc1
inactive: outcome [1] | outcome [2] | outcome [3] | outcome [4] | outcome [5]

NCC1CCC(C(=O)Oc2ccc(CCC(=O)O)cc2)CC1 (stereo not given)
inactive: outcome [1] | outcome [2] | outcome [3] | outcome [4] | outcome [5]

NNc1nnc(NN)c2ccccc12
inactive: outcome [1] | outcome [2] | outcome [3] | outcome [4] | outcome [5]

O=C(Cn1ccnc1[N+](=O)[O-])NCc1ccccc1
inactive: outcome [1] | outcome [2] | outcome [3] | outcome [4] | outcome [5]

CC(=O)SC[C@@H](Cc1ccccc1)C(=O)NCC(=O)OCc1ccccc1
inactive: outcome [1] | outcome [2] | outcome [3] | outcome [4] | outcome [5]

CCOC(=O)[C@H](CCc1ccccc1)N[C@@H](C)C(=O)N1Cc2cc(OC)c(OC)cc2C[C@H]1C(=O)O
inactive: outcome [1] | outcome [2] | outcome [3] | outcome [4] | outcome [5]

CC(C)CCOC(=O)c1ccc(N(C)C)cc1
inactive: outcome [1] | outcome [2] | outcome [3] | outcome [4] | outcome [5]

O=C(O)c1ccc(OCCCOc2ccc(C(=O)O)cc2)cc1
inactive: outcome [1] | outcome [2] | outcome [3] | outcome [4] | outcome [5]

CC(C)c1cc2c(cc1S(=O)(=O)O)[C@@]1(C)CCC[C@@](C)(C(=O)O)[C@@H]1CC2
inactive: outcome [1] | outcome [2] | outcome [3] | outcome [4] | outcome [5]

NS(=O)(=O)c1ccc(C(=O)O)cc1
inactive: outcome [1] | outcome [2] | outcome [3] | outcome [4] | outcome [5]

CC(O)CCCCn1c(=O)c2c(ncn2C)n(C)c1=O (stereo not given)
inactive: outcome [1] | outcome [2] | outcome [3] | outcome [4] | outcome [5]

CCCCCC(C)N (stereo not given)
inactive: outcome [1] | outcome [2] | outcome [3] | outcome [4] | outcome [5]

Cc1cc(C)nc(NS(=O)(=O)c2ccc(N)cc2)n1
inactive: outcome [1] | outcome [2] | outcome [3] | outcome [4] | outcome [5]

NS(=O)(=O)c1ccc(NC(=O)CCC(=O)O)cc1
inactive: outcome [1] | outcome [2] | outcome [3] | outcome [4] | outcome [5]

CN1C(C)(C)CCCC1(C)C
inactive: outcome [1] | outcome [2] | outcome [3] | outcome [4] | outcome [5]

COC(=O)N/N=C/c1c[n+]([O-])c2ccccc2[n+]1[O-]
inactive: outcome [1] | outcome [2] | outcome [3] | outcome [4] | outcome [5]

Cc1c(C(=O)NCCO)[n+](=O)c2ccccc2n1[O-]
inactive: outcome [1] | outcome [2] | outcome [3] | outcome [4] | outcome [5]

CC(=O)NS(=O)(=O)c1ccc(N)cc1
inactive: outcome [1] | outcome [2] | outcome [3] | outcome [4] | outcome [5]

CC(=O)OCC(=O)[C@@]1(O)CC[C@H]2[C@@H]3CCC4=CC(=O)C=C[C@]4(C)[C@@]3(F)[C@@H](O)C[C@@]21C
inactive: outcome [1] | outcome [2] | outcome [3] | outcome [4] | outcome [5]

CN(C/C=C/C#CC(C)(C)C)Cc1cccc2ccccc12
inactive: outcome [1] | outcome [2] | outcome [3] | outcome [4] | outcome [5]

O=C(NCCCN1CCOCC1)c1ccc(Cl)cc1
inactive: outcome [1] | outcome [2] | outcome [3] | outcome [4] | outcome [5]
